Laboratory results taken from PubChem BioAssay (EPA / NIEHS).
Values joined by “and” are separate entries in the source; they are usually repeats but may differ in a detail not shown here. Equal values may be shown once. Inconclusive results are not listed. The source holds several records for some structures; these can differ, active in one and inactive in another. Active and inactive are the calls of the source. Rule for the calls: active = hit-call score of the fitted dose curve at least 0.9, where 1 is the maximum; inconclusive = response in the unintended direction; inactive = score below 0.9.

What was measured:
[1] = system: frog Estrogen Receptor (ER), gene 398734; test: ATG_frER1_XSP2: Attagene TRANS-FACTORIAL Multi-Species (XSP2) HepG2 Assay for frog Estrogen Receptor (ER) (AID 2283821);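 note: hits raise reporter mRNA above DMSO baseline so potency means agonist or activator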
Summary of the method: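 Gain-of-signal mRNA reporter assay, HepG2 human liver cells, 24 h dosing; transcripts read by fluorescent RT-PCR fragment analysis, DMSO as negative control.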

[2] = system: zebrafish Estrogen Receptor (ER2b), gene 317733; test: ATG_zfER2b_XSP2: Attagene TRANS-FACTORIAL Multi-Species (XSP2) HepG2 Assay for zebrafish Estrogen Receptor (ER2b) (AID 2283823);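 note: fitted upward as reporter gain over DMSO so potency reflects activation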
Summary of the method: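 HepG2 human liver cells transiently transfected with multiplexed GAL4-UAS reporter units expressing chimeric NR-Gal4 proteins; compounds dosed for 24 h. Reporter mRNA quantified by RT-PCR, 6-FAM labelling and capillary electrophoresis; gain-of-signal fitted against DMSO baseline.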

[3] = system: frog Estrogen Receptor (ER2), gene 100174814; test: ATG_frER2_XSP2: Attagene TRANS-FACTORIAL Multi-Species (XSP2) HepG2 Assay for frog Estrogen Receptor (ER2) (AID 2283828)
Summary of the method: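 Induction of reporter mRNA, baseline set by DMSO, is the endpoint. The panel was run in transfected HepG2 cells over 24 h, with 3 nM 6-alpha-fluorotestosterone and 1.5 nM norgestrel present to stimulate androgen receptor.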

[4] = target: Peroxisome proliferator-activated receptor gamma (Homo sapiens) (UniProt P37231); test: ATG_hPPARg_XSP2: Attagene TRANS-FACTORIAL Multi-Species (XSP2) HepG2 Assay for human Peroxisome Proliferator-activated Receptor gamma (PPARg) (AID 2283829);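 note: actives raise reporter mRNA above DMSO so AC50 reflects PPARg activation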
Summary of the method: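 Reporter transcripts were measured by RT-PCR, fluorescent labeling, HpaI digestion and capillary electrophoresis, relative to DMSO, 24 h post-dosing. Transiently transfected HepG2 expressed NR-Gal4 chimeras regulating GAL4-UAS reporters; medium contained 3 nM 6-alpha-fluorotestosterone plus 1.5 nM norgestrel.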

[5] = target: mouse Peroxisome Proliferator-activated Receptor gamma (PPARg), Pparg (gene 19016) (UniProt P37238); test: ATG_mPPARg_XSP2: Attagene TRANS-FACTORIAL Multi-Species (XSP2) HepG2 Assay for mouse Peroxisome Proliferator-activated Receptor gamma (PPARg) (AID 2283830);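 note: hits are gains in reporter mRNA above DMSO so AC50 marks activation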
Summary of the method: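 Multiplexed TRANS reporter readout: after 24 h chemical exposure of transfected HepG2 cells (with 3 nM 6-alpha-fluorotestosterone, 1.5 nM norgestrel present), RNA reverse-transcribed, amplified, 6-FAM-labelled and resolved by capillary electrophoresis; mouse PPARg-Gal4 induction scored against DMSO.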

[6] = target: Nuclear receptor subfamily 1 group I member 2 (Mus musculus) (UniProt O54915); test: ATG_mPXR_XSP2: Attagene TRANS-FACTORIAL Multi-Species (XSP1) HepG2 Assay for mouse Pregnane X Receptor (PXR) (AID 2283831)
Summary of the method: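 Reporter transcripts measured after 24 h dosing by RT-PCR with 6-FAM labelling, HpaI digestion and capillary electrophoresis. Transiently transfected HepG2 with NR-Gal4 chimeras; increase over DMSO baseline scored.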

[7] = ATG_M_32_XSP2: Attagene TRANS-FACTORIAL Multi-Species (XSP2) HepG2 Assay for M19 Transcription Factor (Internal Marker) (AID 2283826)
Summary of the method: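 Read-out: reporter mRNA quantified by RT-PCR, FAM labeling, HpaI digestion and capillary electrophoresis, 24 h after dosing transfected HepG2 cells. Medium carried 3 nM 6-alpha-fluorotestosterone plus 1.5 nM norgestrel; gain of signal fitted against DMSO.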

[8] = system: zebrafish Androgen Receptor (AR), gene 100005148; test: ATG_zfAR_XSP2: Attagene TRANS-FACTORIAL Multi-Species (XSP2) HepG2 Assay for zebrafish Androgen Receptor (AR) (AID 2283825);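 note: hits raise reporter mRNA above DMSO so AC50 reflects agonist-type gain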
Summary of the method: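 After 24 h compound exposure in medium with 3 nM 6-alpha-fluorotestosterone plus 1.5 nM norgestrel, HepG2 cells carrying zebrafish AR–GAL4 reporter constructs were assessed for reporter mRNA gain by RT-PCR and capillary electrophoresis.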

[9] = ATG_M_19_XSP2: Attagene TRANS-FACTORIAL Multi-Species (XSP2) HepG2 Assay for M32 Transcription Factor (Internal Marker) (AID 2283822)
Summary of the method: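 Internal background marker in a multi-species nuclear receptor TRANS panel: transfected HepG2 cells exposed 24 h, with 3 nM 6-alpha-fluorotestosterone and 1.5 nM norgestrel present. Readout is RT-PCR of reporter transcripts resolved by capillary electrophoresis, gain-of-signal versus DMSO.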

[10] = target: Estrogen receptor (Homo sapiens) (UniProt P03372); test: ATG_hERa_XSP2: Attagene TRANS-FACTORIAL Multi-Species (XSP2) HepG2 Assay for human Estrogen Receptor (ERa) (AID 2283827)
Summary of the method: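 Trans-activation of exogenous human ERa-Gal4 chimera read in HepG2 as reporter transcript after 24 h exposure; medium included 3 nM 6-alpha-fluorotestosterone and 1.5 nM norgestrel. Quantified by RT-PCR with capillary electrophoresis, positive-direction fitting against DMSO.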

Peroxisome proliferator-activated receptor gamma (Homo sapiens), sequence (P37231 whole entry, looked up, the tested form may be a part): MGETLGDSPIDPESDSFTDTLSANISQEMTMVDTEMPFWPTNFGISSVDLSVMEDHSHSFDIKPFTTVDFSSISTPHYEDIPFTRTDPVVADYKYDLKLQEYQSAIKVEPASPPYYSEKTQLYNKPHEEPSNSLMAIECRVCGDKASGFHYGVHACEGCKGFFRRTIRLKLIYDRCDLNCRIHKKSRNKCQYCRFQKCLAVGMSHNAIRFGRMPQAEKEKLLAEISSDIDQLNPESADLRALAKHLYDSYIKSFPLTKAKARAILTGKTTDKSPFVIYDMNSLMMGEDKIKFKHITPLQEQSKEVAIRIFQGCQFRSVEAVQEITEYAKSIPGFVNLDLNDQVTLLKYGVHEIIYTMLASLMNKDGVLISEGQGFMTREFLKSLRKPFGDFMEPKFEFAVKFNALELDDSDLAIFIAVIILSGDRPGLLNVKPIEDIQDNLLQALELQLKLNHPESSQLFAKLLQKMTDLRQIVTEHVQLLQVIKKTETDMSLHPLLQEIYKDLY
mouse Peroxisome Proliferator-activated Receptor gamma (PPARg), Pparg (gene 19016), sequence (P37238 whole entry, looked up, the tested form may be a part): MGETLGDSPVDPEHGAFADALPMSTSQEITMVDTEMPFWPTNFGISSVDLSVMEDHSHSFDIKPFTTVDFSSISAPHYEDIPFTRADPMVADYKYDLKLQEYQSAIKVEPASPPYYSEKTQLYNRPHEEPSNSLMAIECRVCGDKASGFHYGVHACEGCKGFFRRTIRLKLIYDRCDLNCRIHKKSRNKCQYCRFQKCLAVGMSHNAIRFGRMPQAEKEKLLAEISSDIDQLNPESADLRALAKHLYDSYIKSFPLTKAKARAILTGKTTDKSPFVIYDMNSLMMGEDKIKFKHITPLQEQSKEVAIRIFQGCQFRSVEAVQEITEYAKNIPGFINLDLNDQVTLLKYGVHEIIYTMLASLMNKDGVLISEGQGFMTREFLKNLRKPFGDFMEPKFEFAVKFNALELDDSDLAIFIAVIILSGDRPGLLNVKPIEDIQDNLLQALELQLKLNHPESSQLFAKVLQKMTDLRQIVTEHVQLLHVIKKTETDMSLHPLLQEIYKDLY
Nuclear receptor subfamily 1 group I member 2 (Mus musculus), sequence (O54915 whole entry, looked up, the tested form may be a part): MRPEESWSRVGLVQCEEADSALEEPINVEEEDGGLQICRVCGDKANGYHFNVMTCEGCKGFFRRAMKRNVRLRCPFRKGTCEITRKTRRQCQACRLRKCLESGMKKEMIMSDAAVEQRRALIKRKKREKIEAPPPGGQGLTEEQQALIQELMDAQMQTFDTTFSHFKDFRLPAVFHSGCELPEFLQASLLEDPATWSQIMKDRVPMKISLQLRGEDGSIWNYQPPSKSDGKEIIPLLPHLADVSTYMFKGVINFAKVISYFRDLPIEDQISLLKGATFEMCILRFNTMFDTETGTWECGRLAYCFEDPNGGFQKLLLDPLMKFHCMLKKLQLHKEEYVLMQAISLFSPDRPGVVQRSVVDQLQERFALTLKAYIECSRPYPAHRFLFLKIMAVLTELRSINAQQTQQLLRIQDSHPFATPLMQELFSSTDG
Estrogen receptor (Homo sapiens), sequence (P03372 whole entry, looked up, the tested form may be a part): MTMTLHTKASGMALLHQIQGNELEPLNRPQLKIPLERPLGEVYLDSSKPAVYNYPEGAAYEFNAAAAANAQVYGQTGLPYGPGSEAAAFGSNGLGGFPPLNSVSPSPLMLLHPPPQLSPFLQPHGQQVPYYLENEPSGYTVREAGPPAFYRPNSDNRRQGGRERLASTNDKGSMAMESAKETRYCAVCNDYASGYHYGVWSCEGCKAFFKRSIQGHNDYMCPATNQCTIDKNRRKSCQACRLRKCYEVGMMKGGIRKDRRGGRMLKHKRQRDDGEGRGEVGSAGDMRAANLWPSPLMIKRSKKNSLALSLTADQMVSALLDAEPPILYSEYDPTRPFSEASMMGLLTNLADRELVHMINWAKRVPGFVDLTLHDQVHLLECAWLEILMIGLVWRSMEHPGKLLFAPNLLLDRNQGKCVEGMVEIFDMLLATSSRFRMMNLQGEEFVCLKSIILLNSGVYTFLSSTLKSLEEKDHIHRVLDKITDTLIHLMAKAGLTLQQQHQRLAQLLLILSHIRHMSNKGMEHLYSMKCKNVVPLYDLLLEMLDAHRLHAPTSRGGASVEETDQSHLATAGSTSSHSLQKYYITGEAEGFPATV

C#CCC1=C(C)C(OC(=O)C2C(C=C(C)C)C2(C)C)CC1=O (configuration not stated)
outcome [1]: inactive | outcome [2]: inactive | outcome [3]: inactive | AC50 [4]: 22.6 µM (active) | AC50 [5]: 30.2 µM (active) | AC50 [6]: 0.712 µM (active)

CCC(=O)Nc1ccc(Cl)c(Cl)c1
AC50 [1]: 38 µM (active) | outcome [1]: inactive | AC50 [2]: 170 µM (active) | outcome [2]: inactive | outcome [3]: inactive | AC50 [4]: 27.2 µM (active) | AC50 [5]: 39.7 µM (active) | outcome [5]: inactive | AC50 [6]: 27.6 µM (active) and 24.3 µM (active)

CCc1cccc(C)c1N(C(=O)CCl)C(C)COC (configuration not stated)
outcome [2]: inactive | outcome [7]: inactive | outcome [3]: inactive | AC50 [4]: 55.8 µM (active) | AC50 [5]: 27.3 µM (active) | AC50 [6]: 3.96 µM (active)

COc1ccc(C(=CC(=O)N2CCOCC2)c2ccc(Cl)cc2)cc1OC
outcome [1]: inactive | AC50 [2]: 100 µM (active) and 54.2 µM (active) | outcome [8]: inactive | AC50 [3]: 52.4 µM (active) | outcome [3]: inactive | AC50 [4]: 19.8 µM (active) | outcome [4]: inactive | AC50 [5]: 29.3 µM (active) | outcome [5]: inactive | AC50 [6]: 4.65 µM (active) and 4.32 µM (active)

CCOP(=O)(NC(C)C)Oc1ccc(SC)c(C)c1 (configuration not stated)
AC50 [1]: 148 µM (active) and 8.45 µM (active) | AC50 [2]: 65.5 µM (active) and 43.8 µM (active) | outcome [7]: inactive | AC50 [3]: 100 µM (active) and 69 µM (active) | AC50 [4]: 43.6 µM (active) and 36.6 µM (active) | AC50 [5]: 31.6 µM (active) and 38.4 µM (active) | AC50 [6]: 4.34 µM (active) and 4.75 µM (active)

Nc1c(Cl)cc([N+](=O)[O-])cc1Cl
outcome [1]: inactive | outcome [9]: inactive | AC50 [2]: 25.3 µM (active) and 49.6 µM (active) | outcome [7]: inactive | AC50 [10]: 10.9 µM (active) and 17.4 µM (active) | outcome [3]: inactive | AC50 [4]: 25.7 µM (active) and 34.9 µM (active) | AC50 [5]: 11.9 µM (active) and 41.8 µM (active) | AC50 [6]: 10.8 µM (active) and 9.9 µM (active)

CCOP(=S)(OCC)Oc1ccc2c(C)c(Cl)c(=O)oc2c1
outcome [1]: inactive | AC50 [2]: 100 µM (active) | outcome [7]: inactive | AC50 [4]: 27 µM (active) | AC50 [5]: 5.43 µM (active) | AC50 [6]: 0.00908 µM (active)

CCC(CC)Nc1c([N+](=O)[O-])cc(C)c(C)c1[N+](=O)[O-]
AC50 [1]: 3.96 µM (active) and 5.7 µM (active) | AC50 [2]: 18.1 µM (active) and 7.12 µM (active) | outcome [7]: inactive | AC50 [3]: 8.22 µM (active) and 4.99 µM (active) | outcome [4]: inactive | outcome [5]: inactive | AC50 [6]: 266 nM (active) and 269 nM (active)

C#CC(C)(C)NC(=O)c1cc(Cl)cc(Cl)c1
AC50 [1]: 27.6 µM (active) | outcome [2]: inactive | outcome [7]: inactive | outcome [3]: inactive | AC50 [6]: 26.8 µM (active)

CCCOCC(=Nc1ccc(Cl)cc1C(F)(F)F)n1ccnc1
outcome [1]: inactive | AC50 [2]: 39.8 µM (active) | outcome [7]: inactive | outcome [3]: inactive | AC50 [4]: 0.909 µM (active) | AC50 [5]: 1.28 µM (active) | AC50 [6]: 9.9 µM (active)
